# In all, about 5,500 compounds went through this assay and about 2,000 (36%) were called active. Inconclusive results (about 18%) are left out. The list shows a part of the results. A number with no mark means an inactive call. Cut-off read from the data, not from the text of the source: active = normalized growth mostly below about 0.91 (no sharp cut-off); inconclusive = no clear call, values can overlap the other calls; inactive = mostly above about 0.92.
# Test: chemical genetic growth profiling, strain panel (AID 1159580);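 note: tested at 20 µM; growth read once vehicle control cultures reached saturation at 30 °C; 1 = growth at the plate median or of vehicle wells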
# Details: S. cerevisiae deletion strains, growth OD
# [1] = locus YAR019C, strain CDC15, stronger effect = lower value
# [2] = locus YBL105C, strain PKC1, stronger effect = lower value
# [3] = locus YBR135W, strain CKS1, stronger effect = lower value
# [4] = locus YBR136W, strain MEC1, stronger effect = lower value
# [5] = locus YBR160W, strain CDC28, stronger effect = lower value
# [6] = locus YDL017W, strain CDC7, stronger effect = lower value
# [7] = locus YDL028C, strain MPS1, stronger effect = lower value
# [8] = locus YDL101C, strain DUN1, stronger effect = lower value
# [9] = locus YDL108W, strain KIN28, stronger effect = lower value
# [10] = locus YDL132W, strain cdc53, stronger effect = lower value
# [11] = locus YDL214C, strain PRR2, stronger effect = lower value
# [12] = locus YDR052C, strain DBF4, stronger effect = lower value
# [13] = locus YDR054C, strain cdc34, stronger effect = lower value
# [14] = locus YDR226W, strain ADK1, stronger effect = lower value
# [15] = locus YDR477W, strain SNF1, stronger effect = lower value
# [16] = locus YER123W, strain YCK3, stronger effect = lower value
# [17] = locus YER133W, strain GLC7, stronger effect = lower value
# [18] = locus YFL009W, strain cdc4, stronger effect = lower value
# [19] = locus YFL029C, strain CAK1, stronger effect = lower value
# [20] = locus YFR003C, strain YPI1, stronger effect = lower value
# [21] = locus YFR019W, strain FAB1, stronger effect = lower value
# [22] = locus YFR028C, strain CDC14, stronger effect = lower value
# [23] = locus YGR040W, strain KSS1, stronger effect = lower value
# [24] = locus YGR052W, strain FMP48, stronger effect = lower value
# [25] = locus YGR092W, strain DBF2, stronger effect = lower value
# [26] = locus YHR030C, strain SLT2, stronger effect = lower value
# [27] = locus YHR079C, strain IRE1, stronger effect = lower value
# [28] = locus YHR082C, strain KSP1, stronger effect = lower value
# [29] = locus YHR205W, strain SCH9, stronger effect = lower value
# [30] = locus YIL147C, strain SLN1, stronger effect = lower value
# [31] = locus YJL095W, strain BCK1, stronger effect = lower value
# [32] = locus YJL128C, strain PBS2, stronger effect = lower value
# [33] = locus YJL157C, strain FAR1, stronger effect = lower value
# [34] = locus YJR016C, strain ILV3, stronger effect = lower value
# [35] = locus YJR066W, strain TOR1 (second series), stronger effect = lower value
# [36] = locus YJR066W, strain TOR1, stronger effect = lower value
# [37] = locus YKL048C, strain ELM1, stronger effect = lower value
# [38] = locus YKL067W, strain YNK1, stronger effect = lower value
# [39] = locus YKL101W, strain HSL1, stronger effect = lower value
# [40] = locus YKL193C, strain SDS22, stronger effect = lower value
# [41] = locus YKL203C, strain TOR2, stronger effect = lower value
# [42] = locus YLR113W, strain HOG1, stronger effect = lower value
# [43] = locus YLR133W, strain CKI1, stronger effect = lower value
# [44] = locus YLR403W, strain SFP1, stronger effect = lower value
# [45] = locus YML070W, strain DAK1, stronger effect = lower value
# [46] = locus YMR001C, strain CDC5, stronger effect = lower value
# [47] = locus YMR205C, strain PFK2 (second series), stronger effect = lower value
# [48] = locus YMR277W, strain FCP1, stronger effect = lower value
# [49] = locus YNL006W, strain LST8, stronger effect = lower value
# [50] = locus YNL020C, strain ARK1, stronger effect = lower value
# [51] = locus YNL161W, strain CBK1, stronger effect = lower value
# [52] = locus YNL183C, strain NPR1, stronger effect = lower value
# [53] = locus YNL207W, strain RIO2, stronger effect = lower value
# [54] = locus YNL222W, strain SSU72, stronger effect = lower value
# [55] = locus YNL307C, strain MCK1 (second series), stronger effect = lower value
# [56] = locus YOL078W, strain AVO1, stronger effect = lower value
# [57] = locus YOL136C, strain PFK27, stronger effect = lower value
# [58] = locus YOR061W, strain CKA2, stronger effect = lower value
# [59] = locus YOR119C, strain RIO1, stronger effect = lower value
# [60] = locus YOR231W, strain MKK1, stronger effect = lower value
# [61] = locus YOR329C, strain SCD5, stronger effect = lower value
# [62] = locus YPL031C, strain PHO85, stronger effect = lower value
# [63] = locus YPL153C, strain RAD53, stronger effect = lower value
# [64] = locus YPL204W, strain HRR25, stronger effect = lower value
# [65] = locus YPL209C, strain IPL1, stronger effect = lower value
# [66] = locus YPL256C, strain CLN2, stronger effect = lower value
# [67] = locus YPR025C, strain CCL1, stronger effect = lower value
# [68] = locus YPR106W, strain ISR1, stronger effect = lower value
# [69] = locus YPR111W, strain DBF20, stronger effect = lower value
# [70] = strain NNK1, stronger effect = lower value
# [71] = strain TSCII, stronger effect = lower value
compound,measurement,setting,value
N#C/C(=N/Nc1ccccc1)C(=O)c1ccccc1OC(F)(F)F,normalized growth,[1],0.922
same,normalized growth,[2],0.912
same,normalized growth,[3],0.91
same,normalized growth,[4],0.917
same,normalized growth,[5],0.916
same,normalized growth,[6],0.918
same,normalized growth,[7],0.918
same,normalized growth,[8],0.93
same,normalized growth,[9],0.912
same,normalized growth,[10],0.909
same,normalized growth,[11],0.877
same,normalized growth,[12],0.928
same,normalized growth,[13],0.922
same,normalized growth,[14],0.901
same,normalized growth,[15],0.88
same,normalized growth,[16],0.831
same,normalized growth,[17],0.898
same,normalized growth,[18],0.91
same,normalized growth,[19],0.919
same,normalized growth,[20],0.918
same,normalized growth,[21],0.903
same,normalized growth,[22],0.906
same,normalized growth,[23],0.853
same,normalized growth,[24],0.883
same,normalized growth,[25],0.797
same,normalized growth,[26],0.841 (active)
same,normalized growth,[27],0.853
same,normalized growth,[28],0.9
same,normalized growth,[29],0.901
same,normalized growth,[30],0.912
same,normalized growth,[31],0.891
same,normalized growth,[32],0.89
same,normalized growth,[33],0.883
same,normalized growth,[34],0.918
same,normalized growth,[35],0.879
same,normalized growth,[36],0.885
same,normalized growth,[37],0.883
same,normalized growth,[38],0.895
same,normalized growth,[39],0.876
same,normalized growth,[40],0.919
same,normalized growth,[41],0.913
same,normalized growth,[42],0.816 (active)
same,normalized growth,[43],0.87
same,normalized growth,[44],0.837
same,normalized growth,[45],0.879
same,normalized growth,[46],0.92
same,normalized growth,[47],0.91
same,normalized growth,[48],0.912
same,normalized growth,[49],0.915
same,normalized growth,[50],0.866
same,normalized growth,[51],0.915
same,normalized growth,[52],0.92
same,normalized growth,[53],0.905
same,normalized growth,[54],0.913
same,normalized growth,[55],0.893
same,normalized growth,[56],0.913
same,normalized growth,[57],0.845
same,normalized growth,[58],0.885
same,normalized growth,[59],0.909
same,normalized growth,[60],0.857
same,normalized growth,[61],0.922
same,normalized growth,[62],0.842
same,normalized growth,[63],0.882
same,normalized growth,[64],0.802
same,normalized growth,[65],0.915
same,normalized growth,[66],0.881
same,normalized growth,[67],0.919
same,normalized growth,[68],0.926
same,normalized growth,[69],0.904
same,normalized growth,[70],0.914
same,normalized growth,[71],0.902
CC(=O)/C(C#N)=N\Nc1ccc(F)cc1,normalized growth,[1],0.429 (active)
same,normalized growth,[2],0.519 (active)
same,normalized growth,[3],0.782 (active)
same,normalized growth,[4],0.583 (active)
same,normalized growth,[5],0.723 (active)
same,normalized growth,[6],0.584 (active)
same,normalized growth,[7],0.728 (active)
same,normalized growth,[8],0.201 (active)
same,normalized growth,[11],0.118 (active)
same,normalized growth,[12],0.957
same,normalized growth,[13],0.525 (active)
same,normalized growth,[14],0.978
same,normalized growth,[15],0.127 (active)
same,normalized growth,[16],0.115 (active)
same,normalized growth,[17],0.17 (active)
same,normalized growth,[18],0.631 (active)
same,normalized growth,[19],0.468 (active)
same,normalized growth,[20],0.633 (active)
same,normalized growth,[21],0.115 (active)
same,normalized growth,[22],0.699 (active)
same,normalized growth,[23],0.137 (active)
same,normalized growth,[24],0.185 (active)
same,normalized growth,[25],0.102 (active)
same,normalized growth,[26],0.108 (active)
same,normalized growth,[27],0.138 (active)
same,normalized growth,[28],0.171 (active)
same,normalized growth,[29],0.102 (active)
same,normalized growth,[30],0.585 (active)
same,normalized growth,[31],0.12 (active)
same,normalized growth,[32],0.316 (active)
same,normalized growth,[33],0.102 (active)
same,normalized growth,[35],0.107 (active)
same,normalized growth,[36],0.137 (active)
same,normalized growth,[37],0.14 (active)
same,normalized growth,[38],0.117 (active)
same,normalized growth,[39],0.118 (active)
same,normalized growth,[40],0.455 (active)
same,normalized growth,[41],0.126 (active)
same,normalized growth,[42],0.178 (active)
same,normalized growth,[43],0.118 (active)
same,normalized growth,[44],0.0142 (active)
same,normalized growth,[45],0.123 (active)
same,normalized growth,[46],0.458 (active)
same,normalized growth,[47],0.132 (active)
same,normalized growth,[48],0.349 (active)
same,normalized growth,[49],0.57 (active)
same,normalized growth,[50],0.123 (active)
same,normalized growth,[51],0.409 (active)
same,normalized growth,[52],0.147 (active)
same,normalized growth,[53],0.632 (active)
same,normalized growth,[54],0.487 (active)
same,normalized growth,[55],0.126 (active)
same,normalized growth,[56],0.568 (active)
same,normalized growth,[57],0.114 (active)
same,normalized growth,[58],0.127 (active)
same,normalized growth,[59],0.131 (active)
same,normalized growth,[60],0.136 (active)
same,normalized growth,[61],0.488 (active)
same,normalized growth,[62],0.124 (active)
same,normalized growth,[63],0.132 (active)
same,normalized growth,[64],0.124 (active)
same,normalized growth,[65],0.587 (active)
same,normalized growth,[66],0.181 (active)
same,normalized growth,[67],0.631 (active)
same,normalized growth,[70],0.344 (active)
same,normalized growth,[71],0.512 (active)
CC(C)(C)c1ccc(N/N=C(\C#N)C(N)=O)cc1,normalized growth,[1],0.111 (active)
same,normalized growth,[2],0.0972 (active)
same,normalized growth,[3],0.109 (active)
same,normalized growth,[4],0.109 (active)
same,normalized growth,[5],0.114 (active)
same,normalized growth,[6],0.0979 (active)
same,normalized growth,[7],0.117 (active)
same,normalized growth,[8],0.115 (active)
same,normalized growth,[9],0.11 (active)
same,normalized growth,[10],0.142 (active)
same,normalized growth,[11],0.114 (active)
same,normalized growth,[12],0.146 (active)
same,normalized growth,[13],0.107 (active)
same,normalized growth,[14],0.117 (active)
same,normalized growth,[15],0.103 (active)
same,normalized growth,[16],0.104 (active)
same,normalized growth,[17],0.133 (active)
same,normalized growth,[18],0.105 (active)
same,normalized growth,[19],0.11 (active)
same,normalized growth,[20],0.0948 (active)
same,normalized growth,[21],0.103 (active)
same,normalized growth,[22],0.108 (active)
same,normalized growth,[23],0.108 (active)
same,normalized growth,[24],0.145 (active)
same,normalized growth,[25],0.101 (active)
same,normalized growth,[26],0.189 (active)
same,normalized growth,[27],0.214 (active)
same,normalized growth,[28],0.225 (active)
same,normalized growth,[29],0.000939 (active)
same,normalized growth,[30],0.107 (active)
same,normalized growth,[31],0.166 (active)
same,normalized growth,[32],0.0973 (active)
same,normalized growth,[33],0.112 (active)
same,normalized growth,[34],0.101 (active)
same,normalized growth,[35],0.0973 (active)
same,normalized growth,[36],0.207 (active)
same,normalized growth,[37],0.134 (active)
same,normalized growth,[38],0.118 (active)
same,normalized growth,[39],0.103 (active)
same,normalized growth,[40],0.109 (active)
same,normalized growth,[41],0.112 (active)
same,normalized growth,[42],0.212 (active)
same,normalized growth,[43],0.0995 (active)
same,normalized growth,[44],0.00739 (active)
same,normalized growth,[45],0.116 (active)
same,normalized growth,[46],0.112 (active)
same,normalized growth,[47],0.0978 (active)
same,normalized growth,[48],0.105 (active)
same,normalized growth,[49],0.0902 (active)
same,normalized growth,[50],0.0965 (active)
same,normalized growth,[51],0.112 (active)
same,normalized growth,[52],0.135 (active)
same,normalized growth,[53],0.102 (active)
same,normalized growth,[54],0.107 (active)
same,normalized growth,[55],0.109 (active)
same,normalized growth,[56],0.108 (active)
same,normalized growth,[57],0.122 (active)
same,normalized growth,[58],0.092 (active)
same,normalized growth,[59],0.119 (active)
same,normalized growth,[60],0.249 (active)
same,normalized growth,[61],0.101 (active)
same,normalized growth,[62],0.103 (active)
same,normalized growth,[63],0.0998 (active)
same,normalized growth,[64],0.108 (active)
same,normalized growth,[65],0.0972 (active)
same,normalized growth,[66],0.243 (active)
same,normalized growth,[67],0.112 (active)
same,normalized growth,[68],0.107 (active)
same,normalized growth,[69],0.131 (active)
same,normalized growth,[70],0.105 (active)
same,normalized growth,[71],0.106 (active)
